Molecules are shown by their SMILES. Values joined by “and” are separate entries in the source; they are usually repeats but may differ in a detail not shown here. Equal entries are not always repeated. Records with an inconclusive call do not appear. Where a call stands in place of a potency, no number is given. Active and inactive are the calls of the source. Calls follow the shape of the dose curve; as a rule, active = well fitted activation curve with a large enough effect in the signal ratio in the repeat runs (not every such curve was filed as active); inconclusive = weak or mixed curves, or effect the other way; inactive = no such curve, though single readings can be large or run the other way; the % refers to the signal ratio.
Potency is read from the fitted curve at half-maximal effect.

Sequence of Peroxisome proliferator-activated receptor gamma (Homo sapiens) (P37231 whole entry, looked up): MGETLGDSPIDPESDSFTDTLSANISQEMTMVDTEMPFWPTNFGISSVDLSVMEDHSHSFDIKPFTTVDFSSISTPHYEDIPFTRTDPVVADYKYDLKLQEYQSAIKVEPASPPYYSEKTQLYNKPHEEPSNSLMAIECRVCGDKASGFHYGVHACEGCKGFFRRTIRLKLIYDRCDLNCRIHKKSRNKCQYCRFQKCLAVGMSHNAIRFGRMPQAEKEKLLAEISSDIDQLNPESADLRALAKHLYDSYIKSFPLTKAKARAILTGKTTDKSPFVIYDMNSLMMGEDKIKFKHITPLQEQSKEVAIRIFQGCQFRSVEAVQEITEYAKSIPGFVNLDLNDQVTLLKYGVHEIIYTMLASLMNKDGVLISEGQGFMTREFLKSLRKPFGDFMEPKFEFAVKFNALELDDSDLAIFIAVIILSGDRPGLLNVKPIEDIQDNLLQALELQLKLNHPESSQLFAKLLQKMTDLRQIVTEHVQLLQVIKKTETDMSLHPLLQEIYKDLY

This assay has as its target Peroxisome proliferator-activated receptor gamma (Homo sapiens) (UniProt P37231). Description: qHTS assay to identify small molecule agonists of the peroxisome proliferator-activated receptor gamma (PPARg) signaling pathway (AID 743094). The conditions noted are these: HEK293H PPARg-UAS-bla, beta-lactamase FRET ratio, 17 h; series mostly up to 57 µM. An excerpt: U.S. Tox21 Program National Center for Advancing Translational Sciences [NCATS] NIH Chemical Genomics Center [NCGC] U.S. Environmental Protection Agency [EPA] National Institutes of Environmental Health Sciences [NIEHS] National Toxicology Program [NTP] U.S. Food and Drug Administration [FDA] Tox21 Assay Overview: The peroxisome proliferator-activated receptors (PPARs) are lipid-activated transcription factors of the nuclear receptor superfamily with three distinct subtypes namely PPAR alpha, PPAR delta (also called PPAR beta) and PPAR gamma (PPARg). All these subtypes heterodimerize with Retinoid X receptor (RXR) and these heterodimers regulate transcription of various genes. PPAR-gamma receptor (glitazone receptor) is involved in the regulation of glucose and lipid metabolism. To identify the compounds that activate PPAR-gamma signaling, GeneBLAzer PPAR gamma UAS-bla HEK293H cell line (Invitrogen, Carlsbad, CA, USA) containing a beta-lactamase reporter gene under control of the control of an upstream activator sequence (UAS) stably integrated into HEK293H cells was used to screen Tox21 compound library.
Tox21 Assay Protocol Summary: PPARg-bla cells were dispensed at 3000 cells/6uL/well in 1536-well black wall/clear bottom plates using a Multidrop Combi (Thermo Fisher Scientific, Waltham, MA) dispenser. After the assay plates were incubated at 37C and 5% CO2 for 5 h, 23 nL of compounds dissolved in DMSO, positive controls or DMSO only was transferred to the assay plate by a Pintool station (Kalypsys, San Diego, CA). The assay plates were incubated at 37C for 17 h. After 1 uL of LiveBLAzerTM B/G FRET substrate was added using a Bioraptr Flying Reagent Dispenser (FRD) workstation (Beckman Coulter, Indianapolis, IN, USA), the plates were incubated at room temperature for 1 h, and fluorescence intensity was measured by an Envision plate reader (PerkinElmer, Shelton, CT).
Background: qHTS replaces the single test concentration by a dilution series.
As to `COC(=O)c1sccc1S(=O)(=O)NC(=O)Nc1nc(C)nc(OC)n1`, the Potency result was “inactive”.
Regarding `CNC(=O)Oc1cccc2c1OC(C)(C)O2`, the Potency result was “inactive”.
The value for `C=C(C)C(=O)OCC1CO1` (stereo not given) was “inactive”; that for `COP(=O)(OC)OC` was “inactive”; that for `CC(C)Oc1cc(-n2nc(C(C)(C)C)oc2=O)c(Cl)cc1Cl` was “inactive”.
The value for `CCCCC(CC)COC(=O)Cl` (stereo not given) was “inactive”.
The value for `C1=Cc2cccc3cccc1c23` was “inactive”.
Regarding `CC(O)CCO` (stereo not given), the Potency result was “inactive”.
The value for `NC(=S)Nc1ccccc1` was “inactive”; that for `c1nc[nH]n1` was “inactive”; that for `Oc1ccc(-c2ccccc2)cc1` was “inactive”.
The value for `C=CCc1ccc2c(c1)OCO2` was “inactive”; that for `Cc1c(COC(=O)[C@@H]2[C@H](/C=C(\Cl)C(F)(F)F)C2(C)C)cccc1-c1ccccc1` was “inactive”.
The value for `N#CC(Br)Br` was “inactive”.
In the case of `N[C@@H](Cc1ccc(N(CCCl)CCCl)cc1)C(=O)O`, the Potency entry is “inactive”.
The value for `CC1(C)C(C=C(Cl)Cl)C1C(=O)OC(C#N)c1cccc(Oc2ccccc2)c1` (stereo not given) was “inactive”; that for `Nc1ccc(-c2ccc(N)c(N)c2)cc1N` was “inactive”.
The value for `OCC(O)CO` was “inactive”.
To `CCCCC(CC)COC(=O)c1ccc(C(=O)OCC(CC)CCCC)c(C(=O)OCC(CC)CCCC)c1` (stereo not given) belongs “inactive”; to `COP(=S)(OC)Oc1cc(Cl)c(Cl)cc1Cl`, “inactive”; to `O=[N+]([O-])c1cccc2ccccc12`, “inactive”.
`O=C(NC(=O)c1c(F)cccc1F)Nc1ccc(Cl)cc1`: the Potency entry is “inactive”.
To `CN(C)C(=O)Nc1ccc(Cl)cc1` belongs “inactive”; to `Brc1ccc(Oc2cc(Br)c(Br)cc2Br)c(Br)c1`, “inactive”; to `Oc1cc(Cl)ccc1Oc1ccc(Cl)cc1Cl`, “inactive”.
The value for `Clc1nc(Cl)nc(Cl)n1` was “inactive”.
For `C=CCN(CC=C)C(=O)C(Cl)Cl`, the Potency result was “inactive”.
The value for `CCCCCCCCCCCOC(=O)c1ccccc1C(=O)OCCCCCCCCCCC` was “inactive”.
For the compound `O=C(O)CC[N+](=O)[O-]`, the Potency entry was “inactive”.
The value for `O=[N+]([O-])c1c(Cl)c(Cl)c(Cl)c(Cl)c1Cl` was “inactive”; that for `Nc1cccnc1` was “inactive”.
Consider `O=c1oc2ccccc2c(O)c1C(CC(O)c1ccc(-c2ccc(Br)cc2)cc1)c1ccccc1` (stereo not given), for which the Potency is 601 nM (active) and 1.04 µM (active).
To `Nc1ccc(Cl)c(Cl)c1` belongs “inactive”; to `ClC1C(Cl)C(Cl)C(Cl)C(Cl)C1Cl` (stereo not given), “inactive”.
To `O=C1C=CC(=O)C=C1` belongs “inactive”; to `CNC(=O)N(C)c1nnc(C(C)(C)C)s1`, “inactive”.
As for `CCN(N=O)C(N)=O`, the Potency result is “inactive”.
The value for `c1ccc(N=Nc2ccccc2)cc1` was “inactive”; that for `CCOCN(C(=O)CCl)c1c(C)cccc1CC` was “inactive”.
To `O=[N+]([O-])c1ccc(O)c([N+](=O)[O-])c1` belongs “inactive”.

The values are drawn from PubChem BioAssay (Tox21).
